Only a selection was taken, and hits are over-represented in it overall.
CD40 NFkB inh: inhibitors of CD40-induced NF-kB signaling, primary screen, BL2 cells, luciferase reporter, single point | CD40L-induced, 4 h | inhibition, % at 10 µM | 0.94% of 83,000 active | AID 1053188, 2014;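 active means mean inhibition of at least 50% with a set share of replicates also reaching that level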;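 further: 0% = neutral control wells and 100% = IKK inhibitor VII at 50 µM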
Starred values were filed as active, the others as inactive; ! = a repeat was not active; [ ] = dose if it differs, or a comment.

SMILES	CD40 NFkB inh
c1ccc2sc(-c3ccc4c(c3)OCO4)nc2c1	53.4*
CC(C)(O)C#Cc1ccc([C@H]2[C@@H](CO)N3CCCCN(C(=O)c4ccncc4)C[C@@H]23)cc1	-0.9[25 µM]
COc1ccc(CN(CCC(c2ccco2)C(C)C)C(C)=O)cc1OC (stereo unspecified)	4.6
Cc1ccc(S(=O)(=O)N(C)C[C@@H]2OCCCC[C@@H](C)Oc3ccc(NC(=O)c4ccncc4)cc3C(=O)N([C@@H](C)CO)C[C@H]2C)cc1	-3.5[25 µM]
CO[C@@H](CN(C)Cc1cc(F)ccc1F)[C@H](C)CN(C(=O)Nc1ccc(C(F)(F)F)cc1)[C@H](C)CO	-8.8[25 µM]
CC(=O)N(C)c1ccc(C=C2C=Cc3ccccc32)cc1	71.6*
CC(=O)Nc1ccc2c(c1)C(=O)N(C)C[C@@H](C)[C@H](CN(C)C)O2	-6.4
C[C@H]1CN([C@@H](C)CO)C(=O)c2ccccc2-c2ccccc2CO[C@@H]1CN(C)Cc1ccccc1C(F)(F)F	66.3*[25 µM]
Cc1c(C(=O)OC2CCCC2C)[nH]c2c1C(=O)CCC2 (stereo unspecified)	-57.0
C[C@H]1CN([C@@H](C)CO)C(=O)Cc2cc(NC(=O)Cc3cn(C)c4ccccc34)ccc2O[C@H]1CN(C)Cc1ccc(C(F)(F)F)cc1	76.1*[25 µM]
O=c1[nH]c(=O)n(C2CC(O)C(CO)O2)cc1Br (stereo unspecified)	-10.5
O=C(Nc1ccccn1)c1ccc(S(=O)(=O)N2CCCC2)cc1	-57.1
CCCNC(=O)N1[C@H](CO)[C@H](c2ccc(/C=C/c3ccccc3)cc2)[C@@H]1C#N	66.3*[25 µM]
CN(C)C(=O)c1cccc(-c2ccc3c(c2)[C@@H]2[C@@H](CCN2C(=O)c2ccc4c(c2)OCO4)[C@H](CO)N3)c1	-46.2[25 µM]
Cc1noc(C)c1S(=O)(=O)Nc1ccc2c(c1)C(=O)N([C@@H](C)CO)C[C@H](C)[C@H](CN(C)Cc1ccc(C(=O)O)cc1)OCCCC[C@H](C)O2	-11.4[25 µM]
C[C@H]1CCCCO[C@H](CN(C)Cc2ccc(C(F)(F)F)cc2)[C@@H](C)CN([C@@H](C)CO)C(=O)c2cc(NC(=O)Nc3cccc4ccccc34)ccc2O1	53.1*[25 µM]
O=C(CCN1CCCCC1)NCC[C@H]1CC[C@H](NC(=O)C2CCCCC2)[C@@H](CO)O1	-9.8
Cc1oc(-c2nc3ccccc3n2C)cc1C(=O)c1ccccc1	62.2*
CC(=O)N(C)C[C@@H]1Oc2ccc(N)cc2C(=O)N(C)C[C@@H]1C	4.1
CNC[C@@H]1Oc2ccc(NC(C)=O)cc2C(=O)N(C)C[C@H]1C	-2.0
O=C(NCC[C@@H]1CC[C@@H](NS(=O)(=O)c2cccc(F)c2)[C@@H](CO)O1)C1CCCC1	-8.1
COCc1cc(CN2CCCC2)c(O)c2ncccc12	9.7
Cc1ccccc1S(=O)(=O)N1[C@H](C#N)[C@@H](c2ccccc2-c2cccc(F)c2)[C@@H]1CO	18.2[25 µM]
CN(C)C(=O)C[C@H]1CC[C@H]2[C@H](COc3ccc(NC(=O)C4CCCCC4)cc3C(=O)N2C)O1	-17.4[25 µM]
Cc1ccc(-c2ccccc2[C@H]2[C@@H](C#N)N(S(C)(=O)=O)[C@@H]2CO)cc1	-0.9[25 µM]
SMILES	CD40 NFkB inh
O=C(Nc1ccccc1F)N[C@H]1CC[C@@H](CCNC(=O)C2CCCC2)O[C@H]1CO	4.2
Cc1sc2nc(-c3ccco3)oc(=O)c2c1C	-30.7
Cc1onc(-c2ccccc2)c1C(=O)Oc1ccccc1	12.5
C[C@@H]1CN(C)C(=O)Cc2ccccc2O[C@@H]1CN(C)S(C)(=O)=O	1.2
COc1cccc2sc(N3CCN(c4nc5ccccc5s4)CC3)nc12	5.2
COc1ccc(C(=O)Nc2ccc3c(c2)C(=O)N(C)[C@H]2CC[C@H](CC(=O)NCC4CC4)O[C@H]2CO3)cc1	-1.9[25 µM]
Cc1ccccc1S(=O)(=O)N1C[C@@H]2N[C@H](C1)C2c1ccc(-c2cccc(C#N)c2)cc1 (stereo partly specified)	53.6*![25 µM]
CC(C)NC(=O)N1CC[C@@H]2[C@@H](CO)N(C)c3ccc(Br)cc3[C@@H]21	2.1[25 µM]
C[C@H](CO)N1C[C@H](C)[C@H](CN(C)Cc2ccccc2)OCc2ccccc2-c2ccccc2C1=O	11.4
CCOc1ncccc1C(=O)OC(C)C(=O)Nc1ccc(Cl)cn1 (stereo unspecified)	67.7*
CN(CC(=O)Nc1ccccc1Cl)C(=O)COC(=O)c1cccs1	13.1
N#C/C(=C\c1ccc(O)c(O)c1)C(=O)NCCCc1ccccc1	1.3
COc1ccc(-c2ccc3n(c2=O)C[C@@H]2[C@@H](CO)[C@H](C(=O)NCCN4CCCCC4)N(C)[C@H]32)cc1	4.8[25 µM]
O=C(O)CCC/C=C/CC1COC(C(F)(F)F)OC1c1ccccc1O (stereo unspecified)	-5.4[25 µM]
C[C@@H]1CN([C@@H](C)CO)C(=O)Cc2cc(NS(=O)(=O)c3ccc(Cl)cc3)ccc2O[C@H]1CN(C)Cc1ccc(Cl)c(Cl)c1	64.8*
CCCCC(C)Sc1nc2c([nH]1)c(=S)n(C)c(=O)n2C (stereo unspecified)	-37.0
CCOC(=O)c1c(C)nc(C)c(C(=O)OCC)c1-c1cccc([N+](=O)[O-])c1	-2.7
CS(=O)c1ccccc1O (stereo unspecified)	11.5
